# Bioassay records (PubChem BioAssay)
# Shown is part of a subset that was picked to be rich in hits.
# 14-3-3g Raf – modulators of human 14-3-3 gamma - Raf peptide interaction; P61981; FP, 14-3-3gamma / TMR-pS259-Raf peptide binding; inhibition, % at 40 µM; actives 0.19% (n = 160,000); in the data active = inhibition above about 30%;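 also: 0% = protein plus tracer without compound and 100% = blank with tracer alone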
# Target sequence (P61981 whole entry, looked up): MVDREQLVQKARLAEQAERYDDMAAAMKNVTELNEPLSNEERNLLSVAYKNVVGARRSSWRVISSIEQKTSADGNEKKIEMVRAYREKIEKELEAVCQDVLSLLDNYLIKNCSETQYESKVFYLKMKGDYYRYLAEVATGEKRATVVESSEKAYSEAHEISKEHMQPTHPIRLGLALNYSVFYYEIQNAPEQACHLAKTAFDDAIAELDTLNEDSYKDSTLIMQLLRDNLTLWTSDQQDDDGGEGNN
# The depositor's hits bear a star.
SMILES,14-3-3g Raf
Cc1cc(C)cc(-n2c(C=Cc3ccccc3F)nc3ccccc3c2=O)c1,4
O=c1[nH]c(=O)n(CCc2ccccc2)c(O)c1C=NCCN1CCNCC1,1
CCOC(=O)C1C2NC(=S)N(c3ccccc3)C1(C)Oc1ccc(Br)cc12 (centres undefined),-10
O=c1c2ccccc2nc(C=Cc2ccccc2)n1-c1ccccc1F,-5
O=c1c2ccccc2nc(C=Cc2cccc(Br)c2)n1-c1cccc([N+](=O)[O-])c1,2
CN(N=O)c1ccc(O)c(O)c1,40*
CCC1(C(=O)c2ccc(C)cc2)C2c3cc(Br)ccc3OC(=O)C21C(=O)OC (centres undefined),31*
C#CCN(C)[C@@H](C)Cc1ccccc1,-1
C#CCN(C)C(C)Cc1ccccc1 (centres undefined),35*
Cc1cccc(CN2C(=O)C(C)N=C(c3ccccc3)c3ccccc32)c1 (centres undefined),0
Cc1ccc(-n2c(O)c(C=NCCN3CCOCC3)c(=O)[nH]c2=O)cc1,1
C=CCOC(=O)C1C2NC(=S)NC1(C)Oc1ccccc12 (centres undefined),-6
CCN(C(=O)CN1C(=O)CN=C(c2ccccc2Cl)c2cc(Cl)ccc21)c1cccc(C)c1,-3
CCOC(=O)C1C2NC(=S)N(c3ccc(C)cc3)C1(C)Oc1c(OCC)cccc12 (centres undefined),-3
CCOc1ccc(-n2c(O)c(C=NCCN3CCNCC3)c(=O)[nH]c2=O)cc1,34*
CCC1(C(=O)c2ccccc2)C2c3cc(Br)ccc3OC(=O)C21C(=O)OC (centres undefined),5
Cc1ccc(-n2c(C=Cc3ccc([N+](=O)[O-])o3)nc3ccccc3c2=O)cc1,-53
O=c1c2ccccc2nc(C=Cc2ccc(Br)cc2)n1-c1ccccc1O,-15
O=c1c2ccccc2nc(-c2ccc([N+](=O)[O-])cc2)n1-c1cccc(Cl)c1,-60
CCCC1C(c2ccccc2)NC(c2ccccc2)CC1(O)c1ccc(F)cc1 (centres undefined),-1
